Molecules are shown by their SMILES. Results filed as inconclusive are left out. Where a call stands in place of a potency, no number is given. Values without a mark were called inactive. Calls of active or inactive are those of the source. Calls come from the whole dose curve; as a rule, active = well fitted inhibition curve with a large enough effect; inconclusive = small, poorly fitted or top-dose-only effect; inactive = flat fitted curve, though single readings scatter.
Potency is the fitted concentration of half-maximal effect.

The assay deals with Phospholipid hydroperoxide glutathione peroxidase GPX4 (Homo sapiens) (UniProt P36969). Nature of the assay: Primary qHTS Assay for Inhibitors of Recombinant Selenoprotein Glutathione Peroxidase 4 (GPX4) (AID 1845192). Note: nearly all actives have a fitted effect of over 65% in size. The note with it: recombinant GPX4, GR-coupled NADPH fluorescence, 15 min; series mostly up to 50 µM. The gist of the method: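 GR-coupled readout: 100 nM GR, 1 mM GSH, 0.5 mM NADPH; NADPH fluorescence (ex 340/em 450 nm) read at t=0 and after 15 min RT. GPX4 200 nM, preincubated 30 min with compound; substrate 0.5 mM CHP.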
Phospholipid hydroperoxide glutathione peroxidase GPX4 (Homo sapiens), sequence (P36969 whole entry, looked up): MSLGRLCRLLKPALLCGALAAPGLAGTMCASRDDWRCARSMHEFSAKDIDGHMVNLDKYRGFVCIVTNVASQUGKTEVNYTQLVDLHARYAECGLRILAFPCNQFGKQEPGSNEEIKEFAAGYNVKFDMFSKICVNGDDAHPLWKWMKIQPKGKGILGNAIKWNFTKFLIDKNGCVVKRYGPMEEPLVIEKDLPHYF
A general note: qHTS replaces the single test concentration by a dilution series.
Take `COc1cc(C(=O)NC(N)=Nc2ccc(C)c(NC(=O)c3ccc(-c4ccccc4)cc3)c2)cc(OC)c1OC`: the Potency result was “inactive”.

For the molecule `COC(=O)C1=C(C)NC(c2ncc(F)cc2F)=N[C@H]1c1ccc(F)cc1Cl`, the Potency result was “inactive”.

On to `COc1ccc(COc2ccc(Cc3cnc(N)nc3N)cc2OC)cc1`, for which the Potency entry is “inactive”.

For `CC1(C)C(N(O)C(=O)Nc2ccc(Cl)cc2)N(c2ccc(Cl)cc2)C(=O)N1CC(=O)N/N=C/C=C/c1ccc([N+](=O)[O-])o1` (stereo not drawn), the Potency was 14.3 µM (active).

Regarding `Cc1cc(-c2cnn3c(NCC4CC(C)(O)C4)cc(Oc4cccnc4)nc23)ccc1C(=O)NC1CC1` (stereo not drawn), the activity change, negative = inhibition was -10.8% [at 4.52 µM].

Consider `Cn1c(-c2ccccc2C(F)(F)F)nnc1C12CCC(c3noc(C4CC(F)(F)C4)n3)(CC1)CC2`, for which the Potency result is “inactive”.

As for `C[C@]12CC[C@H](O)CC1=CC[C@@H]1[C@@H]2CC[C@]2(C)C(c3cccnc3)=CC[C@@H]12`, the Potency result is “inactive”.

Consider `Cc1cc(C)cc(Oc2ccc(CNC(=O)[C@H](C)N)cc2C)c1`, for which the Potency result was “inactive”.

Take `Cn1cc(-c2nc(N[C@@H]3CCCC[C@@H]3N)c(F)c3c2C(=O)NC3)cn1`: the outcome is “inactive [at 4.52 µM]”.

As for `c1ccc(CNCc2ccc(CN3CCCNCCNCCCNCC3)cc2)nc1`, the Potency result is “inactive”.

Regarding `CN1C(=O)N[C@H](Cc2c[nH]c3c(Cl)cccc23)C1=O`, the Potency result is “inactive”.

With `Cc1ccc(NS(=O)(=O)c2ccc3c(c2)C2C=CCC2C(c2ccc(C(=O)O)cc2)N3)cc1C` (stereo not drawn), the Potency was 22.7 µM (active).

Turning to `O=C(Nc1ccccc1)Nc1ccc(-c2ccc(C(=O)[C@@H]3CCC[C@H]3C(=O)O)cc2)cc1`, the Potency was 12.8 µM (active).

(Values after PubChem BioAssay (NCATS).)
